“And” between values parts separate entries of the source, which are not always exact repeats. Identical values can stand only once. Results filed as inconclusive are left out. Some structures have more than one record in an assay (separate samples or runs), and their calls can disagree. The source made the active and inactive calls. Unless noted, calls come from the whole dose curve; as a rule, active = well fitted curve in the direction sought with a large enough effect; inconclusive = small, poorly fitted or top-dose-only effect, or another doubt; inactive = no such curve, though single readings can be large; an effect the other way counts as inactive or inconclusive.
Legend:
Hek293T = assay: Primary qHTS to identify gynecologic anti-cancer compounds using libraries of approved drugs and bioactive compounds (AID 1345084); settings: Gynecologic cancer cell panel viability, ATPlite luminescence, 48 h, control line for the selectivity index; series mostly up to 57.5 µM; note: nearly all actives have a fitted effect of over 55% in size; note: potency is the fitted concentration of half-maximal effect
How it was run: (§1)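 Five-point cytotoxicity, 48 h drug exposure at 37 C, 5% CO2, on cells seeded 16 h beforehand. ATP content read by ATPlite luminescence.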

JEG-3 = assay: as above; settings: Gynecologic cancer cell panel viability, ATPlite luminescence, 48 h; series mostly up to 57.5 µM
How it was run: as §1

PA-1 = assay: as above; settings: Gynecologic cancer cell panel viability, ATPlite luminescence, 48 h; series mostly up to 57.5 µM
How it was run: as §1

SKOV3 = assay: as above; settings: Gynecologic cancer cell panel viability, ATPlite luminescence, 48 h; series mostly up to 57.5 µM
How it was run: as §1

Tov-21-G = assay: as above; settings: Gynecologic cancer cell panel viability, ATPlite luminescence, 48 h; series mostly up to 57.5 µM
How it was run: as §1

Tov112D = assay: as above; settings: Gynecologic cancer cell panel viability, ATPlite luminescence, 48 h; series mostly up to 57.5 µM
How it was run: as §1

[1] = Drug repurposing screens with cells derived from glioblastoma tumor samples (AID 1345199); settings: GBM patient neurospheres viability, ATP luminescence, 48 h; note: nearly all actives have a fitted effect of over 40% in size; note: potency is the fitted concentration of half-maximal effect; for activity, negative = cell killing: % is set by controls: 0 for no effect and ±100 for the full control effect
How it was run: (§2)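 Four patient lines of CD133+ GBM neurospheres were screened at several concentrations; hits were retested in those lines plus three slower-growing GBM lines, using 48-hour treatment and ATP-based viability.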

astro = assay: as above; settings: viability, ATP luminescence, 48 h; series mostly up to 45.9 µM
How it was run: as §2

[2] = qHTS assay to identify inhibitors of the type 1 interferon - major histocompatibility complex class I in skeletal muscle: Counter screen cell viability and HiBit confirmation (AID 1347412); settings: iHSKM muscle cells + IFN-b, HiBiT or CellTiter-Glo, 24 h; Potency: HiBiT; Viability, at 45.9 µM (top of the series); note: nearly all actives have a fitted effect of over 60% in size; note: potency is the fitted concentration of half-maximal effect
How it was run: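 After 24 h with human IFN-beta (4 ng/ml) and compound titrations (top 46 uM final, 1:3, 12 points), HLA-B HiBit myoblasts were lysed for either Nano-Glo HiBiT luminescence or CellTiter Glo viability on paired plates.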

[3] = biological target: Nuclear receptor subfamily 1 group I member 2 (Rattus norvegicus) (UniProt Q9R1A7); assay: qHTS assay for small molecule activators of the rat pregnane X receptor (rPXR) signaling pathway (AID 651751; call rule not given here; note: 0% is about no effect); settings: rPXR reporter cells, luciferase (One-Glo), 24 h
Sequence of Nuclear receptor subfamily 1 group I member 2 (Rattus norvegicus) (Q9R1A7 whole entry, looked up): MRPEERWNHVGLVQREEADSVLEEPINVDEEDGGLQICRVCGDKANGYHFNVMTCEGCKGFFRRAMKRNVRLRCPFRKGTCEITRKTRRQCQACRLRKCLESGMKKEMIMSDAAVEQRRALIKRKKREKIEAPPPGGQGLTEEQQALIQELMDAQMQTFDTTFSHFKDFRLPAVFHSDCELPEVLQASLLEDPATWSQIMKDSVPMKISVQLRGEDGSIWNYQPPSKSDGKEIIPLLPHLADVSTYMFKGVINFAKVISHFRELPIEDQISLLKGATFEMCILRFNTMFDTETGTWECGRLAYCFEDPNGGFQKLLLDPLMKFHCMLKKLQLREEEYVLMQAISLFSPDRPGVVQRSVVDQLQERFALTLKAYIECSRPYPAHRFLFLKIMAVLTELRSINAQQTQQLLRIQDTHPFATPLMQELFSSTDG

OV90 = assay: Primary qHTS to identify gynecologic anti-cancer compounds using libraries of approved drugs and bioactive compounds (AID 1345084); settings: Gynecologic cancer cell panel viability, ATPlite luminescence, 48 h; series mostly up to 57.5 µM; note: nearly all actives have a fitted effect of over 55% in size; note: potency is the fitted concentration of half-maximal effect
How it was run: as §1

[4] = qHTS assay for small molecule activators of the human pregnane X receptor (PXR) signaling pathway (AID 720659; call rule not given here; note: 0% is about no effect)
[5] = at 45.9 µM (top of the series), tumour line B
[6] = at 45.9 µM (top of the series), tumour line D
[7] = at 46 µM (top of the series), tumour line A
[8] = at 46.1 µM (top of the series), tumour line C
[9] = at 20 µM (top of the series), tumour line C

Cc1ccccc1N1C(=O)c2cc(S(N)(=O)=O)c(Cl)cc2NC1C (stereo unspecified)
active: Potency ([1]; tumour line A) 35.5 µM
inactive: Potency (Hek293T) | Potency (JEG-3) | Potency (PA-1) | Potency (SKOV3) | Potency (Tov-21-G) | Potency (Tov112D) | activity, negative = cell killing [1, 5] -0.853% and -2.25% | activity, negative = cell killing [1, 6] 16.5% and -1.42% | activity, negative = cell killing [1, 7] -25.2% | activity, negative = cell killing [1, 8] -19% and -29.3% | Potency (astro)

OCCN1CCN(CCCN2c3ccccc3Sc3ccc(C(F)(F)F)cc32)CC1
active: Potency ([1]; tumour line A) 1.26 µM | Potency ([1]; tumour line D) 10 µM | Potency (astro) 22.4 µM
inactive: Potency (JEG-3) | Potency (PA-1) | Potency (SKOV3) | Potency (Tov-21-G) | Potency (Tov112D) | activity, negative = cell killing [1, 8] -28.6% | Potency [2]

CCC1(C)CC(=O)NC1=O (stereo unspecified)
inactive: Potency (Hek293T) | Potency (JEG-3) | Potency (PA-1) | Potency (SKOV3) | Potency (Tov-21-G) | Potency (Tov112D) | activity, negative = cell killing [1, 5] -5.39% | activity, negative = cell killing [1, 6] -6.6% | activity, negative = cell killing [1, 7] -18.2% | activity, negative = cell killing [1, 8] -11.1% | Potency (astro)

CC(C)NCC(O)c1ccc(O)c(O)c1 (stereo unspecified)
inactive: Potency (Hek293T) | Potency (JEG-3) | Potency (SKOV3) | Potency (Tov-21-G) | Potency (Tov112D) | activity, negative = cell killing [1, 5] -7.24% | activity, negative = cell killing [1, 6] 4.85% | activity, negative = cell killing [1, 8] 7.09% | Potency (astro) | max response [3] -3.83% and 3.86%

C[C@](N)(Cc1ccc(O)c(O)c1)C(=O)O
inactive: Potency (Hek293T) | Potency (OV90) | Potency (PA-1) | Potency (SKOV3) | Potency (Tov-21-G) | Potency (Tov112D) | activity, negative = cell killing [1, 5] -10.5% | activity, negative = cell killing [1, 6] -4.46% | activity, negative = cell killing [1, 8] 1.22% | Potency (astro) | max response [3] -1.2% | outcome [4]

COc1ccccc1N1CCN(CC(O)COc2cccc3ccccc23)CC1 (stereo unspecified)
inactive: activity, negative = cell killing [1, 8] -13.1% | Potency (astro)
active: Potency (Hek293T) 31.6 µM | Potency (PA-1) 3.55 µM | Potency (SKOV3) 1.78 µM | Potency ([1]; tumour line A) 12.6 µM

COc1ccccc1OCCNCC(O)COc1cccc2[nH]c3ccccc3c12 (stereo unspecified)
inactive: Potency (PA-1) | Potency (SKOV3) | Potency (Tov-21-G) | Potency (Tov112D) | activity, negative = cell killing [1, 8] 3.12% | Potency (astro)
active: Potency ([1]; tumour line A) 11.2 µM

COc1ccc2c(c1)c(CC(=O)O)c(C)n2C(=O)c1ccc(Cl)cc1
inactive: Potency (Hek293T) | Potency (JEG-3) | Potency (PA-1) | Potency (SKOV3) | Potency (Tov-21-G) | Potency (Tov112D) | activity, negative = cell killing [1, 5] -14.6% | activity, negative = cell killing [1, 6] -6.82% | activity, negative = cell killing [1, 7] -26.1% | activity, negative = cell killing [1, 8] -12.3% | Potency (astro) | max response [3] -2.59% and -3.57% | outcome [4]

CCCNCC(O)COc1ccccc1C(=O)CCc1ccccc1 (stereo unspecified)
active: Potency ([1]; tumour line A) 7.08 µM
inactive: Potency (Hek293T) | Potency (JEG-3) | Potency (PA-1) | Potency (Tov-21-G) | Potency (Tov112D) | activity, negative = cell killing [1, 8] 27.1% | Potency (astro)

O=C(CCCN1CCC(O)(c2ccc(Cl)cc2)CC1)c1ccc(F)cc1
inactive: Potency (Hek293T) | Potency (JEG-3) | Potency (Tov112D) | activity, negative = cell killing [1, 8] -10.7%
active: Potency ([1]; tumour line A) 11.2 µM | Potency ([1]; tumour line D) 15.8 µM

CN1CCN2c3ccccc3Cc3ccccc3C2C1 (stereo unspecified)
active: Potency ([1]; tumour line A) 11.2 µM | Potency ([1]; tumour line D) 20 µM | Potency (astro) 20 µM
inactive: Potency (JEG-3) | activity, negative = cell killing [1, 8] -2.24%

COc1cc2nc(N3CCN(C(=O)C4COc5ccccc5O4)CC3)nc(N)c2cc1OC (stereo unspecified)
active: Potency ([1]; tumour line A) 11.2 µM
inactive: Potency (Hek293T) | Potency (JEG-3) | Potency (PA-1) | Potency (Tov-21-G) | Potency (Tov112D) | activity, negative = cell killing [1, 5] -16.3% | activity, negative = cell killing [1, 6] -29.3% | activity, negative = cell killing [1, 8] -17.1% | Potency (astro)

CN(C)CCC=C1c2ccccc2C=Cc2ccccc21
active: Potency ([1]; tumour line A) 14.1 µM
inactive: Potency (Hek293T) | Potency (JEG-3) | Potency (PA-1) | Potency (Tov-21-G) | activity, negative = cell killing [1, 8] 15.9% | Potency (astro)

CC(C)C(=O)Nc1ccc([N+](=O)[O-])c(C(F)(F)F)c1
inactive: Potency (Tov-21-G) | Potency (Tov112D)

Fc1ccc([C@@H]2CCNC[C@H]2COc2ccc3c(c2)OCO3)cc1
inactive: Potency (Hek293T) | Potency (JEG-3) | Potency (PA-1) | Potency (Tov-21-G) | Potency (Tov112D) | Potency [2]
active: Potency (astro) 22.4 µM

O=C1c2c(O)ccc(O)c2C(=O)c2c(NCCNCCO)ccc(NCCNCCO)c21
inactive: activity, negative = cell killing [1, 9] -23.1%
active: Potency (Hek293T) 10 µM | Potency (JEG-3) 11.2 µM | Potency (OV90) 28.2 µM | Potency (Tov-21-G) 28.2 µM | Potency ([1]; tumour line A) 3.98 µM | Potency ([1]; tumour line B) 8.91 µM | Potency ([1]; tumour line D) 5.62 µM | Potency (astro) 5.01 µM | Potency [2] 1.76 µM

Cc1cc(C(C)(C)C)cc(C)c1CC1=NCCN1
inactive: Potency (JEG-3) | Potency (Tov-21-G) | Potency (Tov112D) | activity, negative = cell killing [1, 9] -2.93% | activity, negative = cell killing ([1]; at 21.2 µM (top of the series), tumour line B) -9.52% | activity, negative = cell killing ([1]; at 21.2 µM (top of the series), tumour line D) -25.7% | Potency (astro)

CN(Cc1cnc2nc(N)nc(N)c2n1)c1ccc(C(=O)N[C@@H](CCC(=O)O)C(=O)O)cc1
active: Potency (Hek293T) 0.158 µM | Potency (JEG-3) 0.316 µM | Potency (Tov-21-G) 0.1 µM
inactive: Potency (SKOV3) | activity, negative = cell killing [1, 5] 5.57% | activity, negative = cell killing [1, 6] 3.85% | activity, negative = cell killing [1, 7] 1.95% | activity, negative = cell killing [1, 8] -0.888% | Potency (astro) | max response [3] -4.55% | outcome [4]

COC(=O)Nc1nc2ccc(C(=O)c3cccs3)cc2[nH]1
active: Potency (JEG-3) 0.355 µM | Potency (OV90) 7.08 µM | Potency (PA-1) 0.224 µM | Potency (Tov112D) 0.316 µM

N[C@@H](Cc1c[nH]c2ccc(O)cc12)C(=O)O
inactive: Potency (Hek293T) | Potency (JEG-3) | Potency (PA-1) | Potency (SKOV3) | Potency (Tov-21-G) | Potency (Tov112D) | activity, negative = cell killing [1, 5] -15.2% | activity, negative = cell killing [1, 6] -5.01% | activity, negative = cell killing [1, 7] -33.5% | activity, negative = cell killing [1, 8] -4.77% | Potency (astro) | max response [3] 2.83% | outcome [4]

Source: PubChem BioAssay (NCATS)
